Measured potencies and affinities stand elsewhere. Inconclusive results are not listed. The source made the active and inactive calls.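 Rule for the calls: active = a valid curve of falling signal whose half-effect concentration is at most ten times the top tested dose; inconclusive = flat curve at 30 to 70% inhibition, or poor fit; inactive = signal rise, flat within 30%, or potency beyond limit.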

The assay deals with Scavenger receptor class B member 1 (Mus musculus) (UniProt Q61009). Kind of assay: inhibitors of SR-BI mediated HDL lipid uptake, dose response, ldlA[mSR-BI] cells, fluorescence, cherry pick (AID 493194).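 Note: CHO cells lacking LDL receptor and overexpressing mouse SR-BI; cellular uptake of fluorescently labeled HDL measured as cell fluorescence.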 To be noted: CHO ldlA[mSR-BI] DiI-HDL uptake fluorescence, 3 h; series mostly up to 35 µM.
Sequence of Scavenger receptor class B member 1 (Mus musculus) (Q61009 whole entry, looked up): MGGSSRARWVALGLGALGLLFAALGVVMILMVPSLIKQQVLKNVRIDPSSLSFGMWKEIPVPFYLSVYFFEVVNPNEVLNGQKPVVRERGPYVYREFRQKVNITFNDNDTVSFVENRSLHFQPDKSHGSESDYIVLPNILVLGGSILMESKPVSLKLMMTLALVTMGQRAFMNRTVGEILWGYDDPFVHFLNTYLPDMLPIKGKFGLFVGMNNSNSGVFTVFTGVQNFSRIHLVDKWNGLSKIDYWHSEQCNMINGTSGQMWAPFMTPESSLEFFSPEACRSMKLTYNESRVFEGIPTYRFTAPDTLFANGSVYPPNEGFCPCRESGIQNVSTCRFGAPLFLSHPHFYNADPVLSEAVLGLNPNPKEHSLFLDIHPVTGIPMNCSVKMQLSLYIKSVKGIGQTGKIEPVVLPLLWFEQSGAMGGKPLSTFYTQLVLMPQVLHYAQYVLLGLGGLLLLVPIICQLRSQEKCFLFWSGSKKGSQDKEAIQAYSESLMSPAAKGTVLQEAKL
Take `CCOC(=O)C1CCCN(S(=O)(=O)NC[C@H]2O[C@@H](n3cnc4c(N)ncnc43)[C@H](O)[C@@H]2O)C1` (stereo not given in full): the outcome was inactive.
The same measure for `O=C(Nc1ccc(N2CCOCC2)cc1)c1cccc(S(=O)(=O)N2CCC(Cc3ccccc3)CC2)c1`: “inactive”; for `Cc1ccc(-c2nn(-c3ccccc3)cc2/C=C/C(=O)OCC(=O)NC2CC2)o1`: “inactive”.
The result for `COc1ccc(OC)c(CCNC(=O)c2ccc3c(c2)N(Cc2ccccc2)CCS3)c1` reads “inactive”; that for `COCC(C)N1CC(O)=C(c2nc(-c3ccc(Cl)cc3)cs2)C1=N` (stereo not given), “inactive”.
The same measure for `COc1ccccc1CNC(=O)C1CCN(C(=O)c2sccc2-n2cccc2)CC1`: “inactive”.
Take `O=C(c1cccc(Cl)c1)N1CCC2CC1c1cc(-c3ccccc3)ccc12` (stereo not given): the outcome was inactive.
In the case of `CCCCn1nc2cc(C(=O)NC3CCCc4ccccc43)ccc2c1OCC` (stereo not given), the molecule was classed as inactive.
The same measure for `COc1ccc(C2/C=C\CN(S(=O)(=O)c3ccc(C)cc3)CC(=O)N2Cc2cccc(F)c2)cc1` (stereo not given): “inactive”; for `COc1ccc(S(=O)(=O)N2CCC(C(=O)NN3CCCCC3)CC2)cc1OC`: “inactive”.
The result for `CCOC(=O)C(C)(C)Sc1nc2c(cnn2-c2ccc(F)cc2)c(=O)[nH]1` reads “inactive”.
The same measure for `CCC(C)C1/C=C\CC(NC(=O)OCC2c3ccccc3-c3ccccc32)CC(=O)N1Cc1ccccc1` (stereo not given): “inactive”; for `Cc1ccc(OCC(=O)NNC(=O)C2CCN(c3ncnc4sc(C)c(C)c34)CC2)cc1`: “inactive”.
On to `Cc1ccsc1-c1nc(-c2ccccc2)c(-c2ccccc2)[nH]1`, for which the molecule was classed as inactive.
The same measure for `O=C(NNC(=O)c1ccccc1O)c1ccc(S(=O)(=O)Nc2ccccc2)cc1`: “inactive”.

The values above are taken from PubChem BioAssay AID493194 (Broad Institute, 2011).
